# PP5 inh: blocks human protein phosphatase 5 activity; P53041; 320,000 compounds, 0.18% hits; purified PP5c, OMFP substrate fluorescence; inhibition, % at 6.7 µM;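 active = inhibition above the campaign's mean inhibition across all tested compounds plus 3 SD, cut at about 9.5% in these data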
# ANO1 activ: activates or potentiates the mouse TMEM16A chloride channel. 340,000 compounds, 0.3% hits. AID 623877. B-score at 10 µM. HEK293 TMEM16A/YFP-H148Q/I152L, iodide quench fluorescence; hits give low values. Q8BHY3;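 active = fluorescence-ratio B-score plate-corrected deviation score at least 3 library SD below zero, with starting fluorescence score within 5 deviations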;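 also: channel opened by trigger with iodide after compound preincubation; score built on the fluorescence ratio of max minus min over baseline; more negative score means more quench and so TMEM16A activation or potentiation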
# ANO1 block: blocks the mouse calcium-activated chloride channel TMEM16A. 310,000 compounds, 1.2% hits. HEK293 TMEM16A/YFP iodide influx fluorescence, ionomycin. normalized B-score (activity score, 25-100; higher = stronger inhibition) at 10 µM;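 active = ratio plate-corrected score three or more library SD toward inhibition, starting fluorescence score within five deviations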;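 also: score derived from kinetic fluorescence span divided by baseline fluorescence per well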
# PREPL inh: human PREPL enzyme inhibition; recombinant PREPL, fluorescence polarization activity-based probe; inhibition, % at 5.96 µM; 320,000 compounds, 0.68% hits; Q4J6C6; AID 2751; in the data active = inhibition above about 43%
# PP1 inh: counter-screen for PP5 inhibitors: inhibitors of human PP1-alpha | purified PP1alpha, OMFP fluorescence | 320,000 compounds, 0.9% hits | inhibition, % at 6.7 µM | P62136;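 active = inhibition above the mean inhibition of all tested compounds plus 3 SD, computed separately for each screening campaign, cut at about 15% in these data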
# DNA FID counter: displaces DNA intercalator in HCV helicase counter-screen | AID 1845 | inhibition, % at 7.9 µM | DNA fluorescent intercalator displacement, fluorescence | 290,000 compounds, 0.17% hits; in the data active = inhibition above about 37%;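 also: higher means more ethidium bromide displaced from hairpin DNA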
# Hits are given with their value; i = inactive; nt = no result given. The list is not random: actives were taken first. Their share in the collection is about 2.7%.
SMILES,PP5 inh,ANO1 activ,ANO1 block,PREPL inh,PP1 inh,DNA FID counter
O=C(Nn1c(C2CCCCC2)nc2ccccc2c1=O)c1ccc([N+](=O)[O-])cc1Cl,i,i,i,i,17,i
CCOc1cc(C)c(-c2onc(C(F)(F)F)c2-c2csc(C)n2)c(O)c1,i,i,100,i,i,i
O=C(CNC(=O)Cc1cccc2ccccc12)NCc1ccc(F)cc1,i,i,i,i,i,i
Clc1ccc(-c2nc(NCCCN3CCOCC3)c3ccccc3n2)cc1,i,i,i,i,i,48
Cc1cccc(NC(=O)COC(=O)c2cccc3c2C(=O)c2ccccc2C3=O)c1C,i,i,i,59.1,i,i
CC(=O)Nc1cc(C(F)(F)F)ccc1Oc1cccc(Br)c1,i,i,i,i,i,i
CCn1c(=O)c2ccccc2n2c(SCC(=O)N3CCc4ccccc4C3)nnc12,i,i,i,i,i,i
COc1ccc(OCC(O)Cn2c(Br)nc3c2c(=O)[nH]c(=O)n3C)cc1 (stereo unspecified),i,-28.1,i,i,i,i
Cc1cc(O)c(-c2n[nH]c3c2C(c2cccc(O)c2)N(Cc2cccnc2)C3=O)cc1Cl (stereo unspecified),i,i,i,i,17.1,i
CN(c1ccc(OCc2nnc(-c3ccccc3)o2)cc1)S(=O)(=O)c1ccccc1,i,i,i,i,i,i
C/C(=N\Nc1ccc([N+](=O)[O-])cc1[N+](=O)[O-])C(C)C(C)C (stereo unspecified),i,i,i,i,i,i
COc1ccc(NC(=O)CN2CCC(C(=O)c3ccc(F)cc3)CC2)c(OC)c1,i,i,i,i,i,i
CC(=O)/C(C#N)=C1\NC(=O)C(Cc2ccc(F)cc2)S1 (stereo unspecified),i,i,i,i,i,i
Cc1nc(Cl)c(N=Cc2cccc([N+](=O)[O-])c2)c(Cl)n1,i,i,i,i,i,i
O=C(/C=C/c1ccc(NC(=O)c2ccccc2-c2ccccc2C(=O)O)cc1)c1ccccc1,i,i,i,i,17.2,i
Cc1oc(-c2ccccc2)cc1C(=O)NCc1ccncc1,i,i,i,i,i,i
N#C/C(=C/C1=C(N2CCOCC2)C(=C/c2ccc(Cl)cc2Cl)/CC1)C(=O)Nc1ccccc1F,nt,i,nt,nt,nt,nt
O=[N+]([O-])c1ccc(OCc2nnc(-c3ccccc3)o2)cc1,i,i,100,i,i,i
COc1cc(OC)cc(C(=O)Nc2ncn[nH]2)c1,i,i,nt,i,i,nt
CCc1nnc(NC(=O)c2ccc(S(=O)(=O)N(C)c3ccccc3)cc2)o1,i,i,i,i,16.4,i
O=[N+]([O-])c1ccc(NC(=S)NCc2ccc(F)cc2)cc1,i,-5,25,i,i,i
COC(=O)c1ccc(C2C(C(=O)c3ccc(C)o3)=C(O)C(=O)N2c2cc(C)on2)cc1 (stereo unspecified),i,i,i,i,16,i
O=C1c2ccccc2C(=O)N1CCCc1nc(-c2ccccn2)no1,i,i,i,i,i,i
COc1cc([N+](=O)[O-])ccc1NC(=S)NNC(=O)c1ccc2c(c1)OCO2,i,i,100,i,i,i
COc1ccccc1-c1cc(C(=O)N2CCc3ccccc3C2)c2ccccc2n1,i,nt,100,i,i,i
SMILES,PP5 inh,ANO1 activ,ANO1 block,PREPL inh,PP1 inh,DNA FID counter
COC(=O)c1sc(N2C(=O)C(O)=C(C(=O)c3ccc(C)o3)C2c2ccc(F)cc2)nc1C (stereo unspecified),i,i,i,i,17,i
Cc1ccc(C2C(C(=O)c3cc4ccccc4o3)=C(O)C(=O)N2c2cc(C)on2)cc1 (stereo unspecified),i,i,i,i,22,i
O=c1cc(O)nc(SC23CC4CC(CC(C4)C2)C3)[nH]1,i,i,i,i,16,i
N#Cc1ccc(OCC(O)CN2CCN(CC(O)COc3ccc(C#N)cc3)CC2)cc1 (stereo unspecified),i,i,i,i,i,i
CCOc1ccc(NC(=O)CN2C(=O)NC(C)(c3ccc(OC(F)F)cc3)C2=O)cc1 (stereo unspecified),i,i,i,i,i,i
O=C(CSc1nc(O)cc(=O)n1-c1ccccc1)Nc1ccc2c3c(cccc13)CC2,i,i,i,i,16,i
C=CC(C)(C)c1c2occc2c(O)c2ccc(=O)oc12,nt,i,nt,i,nt,nt
O=C(c1ccccc1)N1N=C(C(F)(F)F)CC1(O)c1ccc(F)cc1 (stereo unspecified),i,i,100,i,i,i
O=C(O)CN1C(=O)/C(=C\c2cc(Br)ccc2OCc2ccccc2F)SC1=S,i,i,i,i,16.1,i
O=C(NCc1ccco1)c1ccc(Cl)c(S(=O)(=O)N2CCOCC2)c1,i,i,i,i,i,i
c1ccc(-n2cnc3cc(NCc4ccccn4)ccc32)cc1,i,i,i,55,i,i
CN(C)CCCNc1nc(-c2ccccc2)nc2ccccc12,i,i,i,i,i,58
Cc1ccccc1-n1c(SCC(=O)N/N=C/C=C/c2ccccc2[N+](=O)[O-])nc2ccccc2c1=O,i,i,i,i,16.9,i
Cc1ccc(NC(=O)COC(=O)c2cc(=O)c3cc(F)ccc3o2)cc1,nt,i,nt,nt,nt,nt
CCCNc1c(NS(=O)(=O)c2cccc(C#N)c2)c(=O)oc2ccccc12,i,i,i,i,i,i
O=C(N1CCCC1)C12CC3CC(CC(Cl)(C3)C1)C2,i,i,i,i,i,i
Cc1nn(C)c(C)c1-c1c(C#N)c(N)nc2c1CCCCCC2,i,-6.1,i,i,i,i
Cc1cc(C(C)(C)C)cc(C)c1CCNC(=O)c1c(C)noc1C,nt,i,nt,nt,nt,nt
CC(NCC(O)c1ccc([N+](=O)[O-])cc1)C12CC3CC(CC(C3)C1)C2 (stereo unspecified),i,i,i,i,i,37.7
O=c1cc(C(F)(F)F)nc(SCc2cccc3ccccc23)[nH]1,i,i,25,i,i,i
COC(=O)C1(C)NC(c2ccc(O)cc2)C2C(=O)N(c3ccccc3)C(=O)C21 (stereo unspecified),i,i,i,i,i,i
ClC1(Cl)CC1Cn1cnc2ccccc21 (stereo unspecified),i,i,i,i,i,i
COC(=O)c1ccc(C2C(C(=O)c3ccco3)=C(O)C(=O)N2c2cc(C)on2)cc1 (stereo unspecified),i,i,i,i,i,i
C[C@@]12C(=O)N(Cc3ccc(F)cc3)CC(=O)N1[C@H]1c3cc(Cl)ccc3OC[C@@H]1[C@@H]2c1ccccc1,nt,i,nt,i,nt,nt
CCOC(=O)c1c(C)c(C(=O)NCc2ccc3c(c2)OCO3)c(C)n1CC,i,i,i,i,i,i
SMILES,PP5 inh,ANO1 activ,ANO1 block,PREPL inh,PP1 inh,DNA FID counter
Cc1nnc(N2CCC(C(=O)NC3CCC(C)CC3)CC2)c2nn(-c3ccc(Cl)cc3)c(C)c12 (stereo unspecified),i,i,100,i,i,i
CC(=O)Nc1ccc(S(=O)(=O)NC(C)(C#N)C2CC2)cc1 (stereo unspecified),i,i,i,i,i,i
CCN(CC)S(=O)(=O)c1ccc(/C=C/C(=O)Nc2ccc(Br)cc2F)cc1,i,i,100,i,i,i
C=CCn1c(SCC(=O)N(CC)C2CCS(=O)(=O)C2)nc2scc(-c3ccccc3)c2c1=O (stereo unspecified),nt,i,nt,nt,nt,nt
Cc1ccc(NC(=O)C2CC(O)CN2C(=O)OCc2ccccc2)c(C)c1 (stereo unspecified),i,i,i,i,i,i
Cc1ccccc1-n1ccnc1SCC(=O)NC1CCCC1,i,i,i,i,i,i

# High-throughput results deposited in PubChem by several laboratories.
